Records with an inconclusive call do not appear. Active and inactive are the calls of the source. Unless noted, calls come from the whole dose curve; as a rule, active = well fitted curve in the direction sought with a large enough effect in the repeat runs; inconclusive = weak or mixed curves; inactive = no such curve, though single readings can be large; an effect the other way counts as inactive or inconclusive. Non-standard residues stand in square brackets, D forms with d. Residues, ends and D or L forms follow the SMILES beside them. pGlu = O=C1CC[C@@H](C(=O)O)N1; Thz = O=C(O)[C@@H]1CSCN1
Experiments:
[1] = qHTS assay for small molecule agonists of the p53 signaling pathway (AID 651631; calls by dose curve; note: nearly all actives have a fitted effect of over 15% in size; note: potency is the fitted concentration of half-maximal effect)
Procedure, shortened: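 We treat p53RE-bla HCT-116 cells with compounds for 16 h at 37 °C, add LiveBLAzer B/G FRET substrate for 2 h at room temperature, and measure fluorescence intensity.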

[2] = qHTS assay for small molecules that induce genotoxicity in human embryonic kidney cells expressing luciferase-tagged ATAD5 (AID 651632); note: nearly all actives have a fitted effect of over 15% in size; note: potency is the fitted concentration of half-maximal effect
Procedure, shortened: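 ATAD5-luc HEK293T, 2,000 cells/well; cpd or DMSO pin-transferred; 16 hr, 37C/5% CO2; Amplite 30 min RT; luminescence.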

[3] = qHTS assay for small molecule agonists of the p53 signaling pathway - cell viability (AID 651633; calls by dose curve; note: nearly all actives have a fitted effect of over 30% in size; note: potency is the fitted concentration of half-maximal effect)
Procedure, shortened: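 p53RE-bla cells were treated with compound for 16 hours at 37 C. Cytotoxicity was then measured as CellTiter-Glo luminescence after 30 min at room temperature.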

[4] = qHTS assay for small molecules that induce genotoxicity in human embryonic kidney cells expressing luciferase-tagged ATAD5 - cell viability (AID 651634; calls by dose curve; note: nearly all actives have a fitted effect of over 25% in size; note: potency is the fitted concentration of half-maximal effect)
Procedure, shortened: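 Fluorescence from CellTiter-Fluor, reporting protease activity within live cells, served as the viability read-out. HEK293T cells carrying luciferase-tagged ATAD5 had been treated with compound for 15.5 hr at 37C.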

[5] = qHTS assay for small molecule disruptors of the mitochondrial membrane potential - cell viability (AID 720634; calls by dose curve;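 note: human HepG2 liver cancer cells; nearly all actives have a fitted effect of over 20% in size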)
Procedure, shortened: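 Cells: HepG2, 2,000/well, attached overnight. Compound 1 hr, 37 C/5% CO2. +m-MPI dye, +CellTiter-Glo 30 min RT. Readout: luminescence (ATP).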

[6] = qHTS assay to test for compound auto fluorescence at 590 nm (red) in HepG2 cells (AID 720674)
Procedure, shortened: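 Seeding: 2,000 HepG2 cells/well, MEM/10% FBS, overnight 37 C. Dosing: compound vs DMSO. Incubation: 1 hr, 37 C, 5% CO2. Read: fluorescence 540 ex/590 em, Rose Bengal sodium as red reference.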

[7] = qHTS assay to test for compound auto fluorescence at 535 nm (green) in HepG2 cells (AID 720675)
[8] = qHTS assay to test for compound auto fluorescence at 460 nm (blue) in HEK293 cells (AID 720678)
Procedure, shortened: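 Cells were seeded and left to adhere for 4-5 hr at 37C. Compounds were then pin-transferred. After an overnight incubation at 37C under 5% CO2, intrinsic fluorescence at 405/460 nm was measured and referenced to triamterene.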

[9] = qHTS assay to test for compound auto fluorescence at 590 nm (red) in HEK293 cells (AID 720679)
Procedure, shortened: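 Each well held 2,000 HEK293 cells in medium containing 10% dialyzed FBS. Following 4-5 hr attachment at 37C, 23 nL test compound or DMSO was added; plates sat overnight, and red fluorescence (540/590nm) was recorded.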

[10] = qHTS assay to test for compound auto fluorescence at 535 nm (green) in HEK293 cells (AID 720680)
[11] = qHTS assay to test for compound auto fluorescence at 460 nm (blue) in HEK293 cell free culture (AID 720681)
Procedure, shortened: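 Compounds were added to cell-free DMEM with 10% FBS and fluorescence read directly. The blue channel used 405 nm excitation and 460 nm emission, with triamterene as the reference fluorophore.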

[12] = qHTS assay to test for compound auto fluorescence at 535 nm (green) in HEK293 cell free culture (AID 720682)
Procedure, shortened: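 Green-channel intensity (Ex/Em 485/535 nm) was recorded from compound-treated wells containing only DMEM with 10% FBS. Fluorescein provided the equivalency standard.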

[13] = qHTS assay to test for compound auto fluorescence at 590 nm (red) in HEK293 cell free culture (AID 720683)
Procedure, shortened: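 Cell-free wells of DMEM with 10% FBS received compound, and intrinsic fluorescence was read at excitation/emission 540/590 nm. Values expressed as equivalence to Rose Bengal sodium.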

[14] = qHTS assay to test for compound auto fluorescence at 590 nm (red) in HepG2 cell free culture (AID 720684)
Procedure, shortened: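 Compound was pinned into wells holding MEM with 10% FBS and no cells, and red fluorescence was read at Ex/Em 540/590 nm. Signal is expressed as auto fluorescence equivalency relative to Rose Bengal sodium.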

[15] = qHTS assay to test for compound auto fluorescence at 460 nm (blue) in HepG2 cell free culture (AID 720685)
Procedure, shortened: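 Compound (23 nL) or DMSO pinned into cell-free MEM with 10% FBS; blue fluorescence read at 405/460 nm excitation/emission, expressed as auto-fluorescence equivalency to triamterene.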

[16] = qHTS assay to test for compound auto fluorescence at 535 nm (green) in HepG2 cell free culture (AID 720686)
[17] = qHTS assay to test for compound auto fluorescence at 460 nm (blue) in HepG2 cells (AID 720687)
Procedure, shortened: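 HepG2 cells in MEM with 10% FBS, attached overnight at 37 C, were exposed to compound or DMSO for 1 hr at 37 C, 5% CO2. Blue fluorescence was read at 405/460 nm, with triamterene as reference fluorophore.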

[18] = biological target: Glucocorticoid receptor (Homo sapiens) (UniProt P04150); experiment: qHTS assay to identify small molecule agonists of the glucocorticoid receptor (GR) signaling pathway (AID 720691; active = well fitted activation curve with a large enough effect in the signal ratio in the repeat runs, not every such curve was filed as active; the % refers to the signal ratio; note: potency is the fitted concentration of half-maximal effect); conditions: GR-bla HeLa, beta-lactamase reporter ratio, 18 h; activation: at 62.4 µM (top of the series)
Glucocorticoid receptor (Homo sapiens), sequence (P04150 whole entry, looked up): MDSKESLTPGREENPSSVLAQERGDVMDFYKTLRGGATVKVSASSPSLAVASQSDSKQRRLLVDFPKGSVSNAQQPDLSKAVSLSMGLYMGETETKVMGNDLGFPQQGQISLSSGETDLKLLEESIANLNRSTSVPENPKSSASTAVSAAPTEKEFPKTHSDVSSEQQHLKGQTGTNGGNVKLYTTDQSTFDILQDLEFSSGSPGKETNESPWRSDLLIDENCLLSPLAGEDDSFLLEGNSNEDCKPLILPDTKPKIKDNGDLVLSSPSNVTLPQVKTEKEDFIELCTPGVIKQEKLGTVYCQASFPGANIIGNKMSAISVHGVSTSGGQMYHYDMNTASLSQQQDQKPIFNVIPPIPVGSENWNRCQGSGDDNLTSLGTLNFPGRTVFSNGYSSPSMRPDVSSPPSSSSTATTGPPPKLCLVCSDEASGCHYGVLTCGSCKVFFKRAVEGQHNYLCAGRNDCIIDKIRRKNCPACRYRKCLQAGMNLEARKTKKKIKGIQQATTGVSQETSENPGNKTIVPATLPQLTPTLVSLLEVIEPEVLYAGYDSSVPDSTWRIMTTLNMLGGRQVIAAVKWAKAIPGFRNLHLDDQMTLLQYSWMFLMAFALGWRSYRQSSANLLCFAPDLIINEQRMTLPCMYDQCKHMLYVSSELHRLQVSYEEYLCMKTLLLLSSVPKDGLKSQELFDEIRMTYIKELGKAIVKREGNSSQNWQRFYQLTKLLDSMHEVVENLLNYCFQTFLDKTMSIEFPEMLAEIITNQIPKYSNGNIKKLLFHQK
Procedure, shortened: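 Fluorescence intensity from LiveBLAzer B/G FRET substrate (2 h, room temperature) reports beta-lactamase expression driven by the glucocorticoid response element in GR-bla HeLa cells after 18 h compound exposure at 37 C.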

Measured: Potency

Cc1ncc(C[n+]2csc(CCOP(=O)(O)OP(=O)(O)O)c2C)c(N)n1
inactive: all assays above

CC(=O)[C@@]1(O)CC[C@H]2[C@@H]3C=C(Cl)C4=CC(=O)[C@@H]5C[C@@H]5[C@]4(C)[C@H]3CC[C@@]21C
inactive: all assays above

Nc1c(Br)cc(Br)cc1CNC1CCC(O)CC1 (centres undefined)
not listed: [18]
inactive: all other assays above

CC1(C)C2CC[C@]3(C)[C@H](C(=O)C=C4[C@@H]5C[C@@](C)(C(=O)O)CC[C@]5(C)CC[C@]43C)[C@@]2(C)CC[C@@H]1O[C@H]1O[C@H](C(=O)O)[C@@H](O)[C@H](O)[C@H]1O[C@@H]1O[C@H](C(=O)O)[C@@H](O)[C@H](O)[C@H]1O (some centres undefined)
not listed: [18]
inactive: all other assays above

O=C(CO)[C@@H](O)[C@H](O)[C@@H](O)C(=O)O
inactive: all assays above

C/C=C1\NC(=O)[C@H]2CSSCC/C=C/[C@H](CC(=O)N[C@H](C(C)C)C(=O)N2)OC(=O)C(C(C)C)NC1=O (some centres undefined)
active: [1] 7.5 µM | [2] 0.0094 µM | [3] 1.5 µM | [4] 7.5 µM
not listed: [18]
inactive: all other assays above

CCN(CC)CCOC(=O)c1cccnc1
inactive: all assays above

CC(CN(C)C)CN1c2ccccc2S(=O)(=O)c2ccccc21 (centres undefined)
not listed: [18]
inactive: all other assays above

C/C=C(/CC[C@@H](C)[C@H]1CC[C@H]2C3=CC[C@H]4[C@H](C)[C@@H](O)CC[C@]4(C)[C@H]3CC[C@]12C)C(C)C
not listed: [18]
inactive: all other assays above

O=c1[nH]cnc2[nH]cc(CN3CCCCC3)c12
inactive: all assays above

O=C(NNCS(=O)(=O)O)c1ccncc1
not listed: [18]
inactive: all other assays above

CS(=O)(=O)Nc1cc2occ(NC=O)c(=O)c2cc1Oc1ccccc1
not listed: [18]
inactive: all other assays above

N[C@@H](C(=O)N[C@@H]1C(=O)N2C(C(=O)O)=C(Cl)CC[C@H]12)c1ccccc1
active: [18] 21.3 µM
inactive: all other assays above

CC(C)[C@@H]1CC[C@@H](C)C[C@H]1OC(=O)c1ccccc1O
not listed: [18]
inactive: all other assays above

O=C1CC[C@@H](C(=O)N2CSC[C@H]2C(=O)O)N1 ([pGlu]-[Thz]-OH)
inactive: all assays above

Cc1cccc(Nc2ncccc2C(=O)O)c1C
not listed: [18]
inactive: all other assays above

CCCC(=O)O[C@]1(C(=O)COC(=O)CC)[C@@H](C)C[C@H]2[C@@H]3CCC4=CC(=O)C=C[C@]4(C)[C@@]3(F)[C@@H](O)C[C@@]21C
not listed: [18]
inactive: all other assays above

CCOC(=O)O[C@]1(C(=O)COC(=O)CC)CC[C@H]2[C@@H]3CCC4=CC(=O)C=C[C@]4(C)[C@H]3[C@@H](O)C[C@@]21C
active: [18] 0.0288 µM
inactive: all other assays above

CN1c2c(nc(N)[nH]c2=O)NCC1CNc1ccc(C(=O)NC(CCC(=O)O)C(=O)O)cc1 (centres undefined)
inactive: all assays above

C=CCOc1ccc(CC(=O)O)cc1Cl
not listed: [18]
inactive: all other assays above

O=C(O)c1cc(O)c2c(c1)[O][Bi][O]2
inactive: all assays above

CCOC(=O)Nc1ccc2c(c1)N(C(=O)CN(C)C)c1ccccc1CC2
not listed: [18]
inactive: all other assays above

CCC(Cc1c(I)cc(I)c(O)c1I)C(=O)O (centres undefined)
inactive: all assays above

CCCc1ccc(C(=O)O)cc1
not listed: [18]
inactive: all other assays above

COc1cc2c(cc1OC)[C@@H](c1ccccc1)CN(C)CC2
inactive: all assays above

CCCC(=O)O[C@]1(C(=O)COC(C)=O)CC[C@H]2[C@@H]3C[C@H](F)C4=CC(=O)C=C[C@]4(C)[C@@]3(F)[C@@H](O)C[C@@]21C
not listed: [18]
inactive: all other assays above

— PubChem BioAssay (Tox21)
